FLuc inh-1 – blocks purified firefly luciferase enzyme activity; Potency, µM (highest dose often 115 µM), actives largely listed as inhibitors; purified P. pyralis luciferase, luminescence, biochemical; 76,000 tested, 2.5% active; note: % is set by controls: 0 for no effect and ±100 for the full control effect; nearly all actives have a fitted effect of over 65% in size
Target sequence (P08659 whole entry, looked up): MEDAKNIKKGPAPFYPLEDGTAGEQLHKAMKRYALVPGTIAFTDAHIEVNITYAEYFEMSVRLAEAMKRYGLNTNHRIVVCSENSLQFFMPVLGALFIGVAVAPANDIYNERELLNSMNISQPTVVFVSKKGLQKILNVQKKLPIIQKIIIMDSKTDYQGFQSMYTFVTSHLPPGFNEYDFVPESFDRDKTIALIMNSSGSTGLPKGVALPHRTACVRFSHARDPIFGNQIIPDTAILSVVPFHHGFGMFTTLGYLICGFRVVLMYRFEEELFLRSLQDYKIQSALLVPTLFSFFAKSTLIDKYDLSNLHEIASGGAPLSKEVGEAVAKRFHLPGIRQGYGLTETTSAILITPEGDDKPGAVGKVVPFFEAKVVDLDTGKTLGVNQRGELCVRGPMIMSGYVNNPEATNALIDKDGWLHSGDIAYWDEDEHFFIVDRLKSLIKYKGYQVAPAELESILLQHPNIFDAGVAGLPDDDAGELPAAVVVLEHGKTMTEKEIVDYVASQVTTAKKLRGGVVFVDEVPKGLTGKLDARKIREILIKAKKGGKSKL
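Biochemical qHTS: compound (6-point titration) added to 10uM D-luciferin plus 10uM ATP in Tris acetate pH 7.5 buffer with Mg, Tween-20 and BSA, then purified enzyme at 10nM; light output imaged.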
NIH3T3 tox – cytotoxic compounds in NIH 3T3 cells. NIH 3T3 viability, CellTiter-Glo ATP luminescence, 48-72 h. AID 1345082. Potency, µM (doses to about 96.7 µM), for inactives: at the top dose activity change, negative = cytotoxicity, actives largely listed as inhibitors. 94,000 tested, 4.3% active; note: % is set by controls: 0 for no effect and ±100 for the full control effect; nearly all actives have a fitted effect of over 55% in size
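Cells were seeded at 400 per well, treated with pin-transferred compound, and kept 48 or 72 hr at 37 °C before CellTiter-Glo addition and luminescence imaging of cellular ATP.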
SNCA expr inh – inhibitors of alpha-synuclein (SNCA) gene expression. HEK-293 SNCA-luciferase knock-in, luminescence, 24 h. Potency, µM (series often up to 57.2 µM), for inactives: at the highest dose activity change, negative = inhibition, actives largely listed as inhibitors. 140,000 tested, 0.17% active;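 note: plate controls were DMSO cells for no effect and cell-free wells for full effect; nearly all actives have a fitted effect of over 45% in size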
NPR1 antag – human Npr1 receptor antagonism. P16066. HEK293 hNpr1 GloSensor cGMP, ANP-stimulated luminescence. Potency, µM (top dose mostly 46.3 µM), inactives show at the top dose activity change, negative = inhibition, actives largely listed as inhibitors. 76,000 tested, 1.6% active. AID 1347048; calls by dose curve; note: % is set by controls: 0 for no effect and ±100 for the full control effect; nearly all actives have a fitted effect of over 60% in size
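Compound pre-incubated 30 min at room temperature on GloSensor-loaded HEK293 cells stably carrying hNpr1 and the pGS-40F cGMP biosensor. Stimulation uses hNppA at 0.1 nM final; luminescence is taken at baseline and 20 min post-agonist.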
HEK cytotox – HEK 293 cell cytotoxicity; 94,000 tested, 6.6% active; AID 1345083; HEK 293 viability, ATP luminescence (CellTiter-Glo), 48-72 h; Potency, µM (doses to about 115 µM), inactives show at the top dose activity change, negative = cytotoxicity, actives largely listed as inhibitors; note: % is set by controls: 0 for no effect and ±100 for the full control effect; nearly all actives have a fitted effect of over 60% in size
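qHTS cytotoxicity; HEK 293, 250 cells/well; compound pinned; 48 or 72 hr, 37 degree Celsius, 5% CO2, 95% humidity; CellTiter-Glo, 10 min RT; luminescence (ATP).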
HEK293 viab – counter-screen for SNCA expression inhibitors: cell viability; HEK-293-SNCA-luc viability, GF-AFC fluorescence, 24 h; Potency, µM (top dose mostly 57.1 µM), for inactives: top-dose activity change, negative = cytotoxicity, usual class: cytotoxic; 150,000 tested, 0.12% active;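 note: 0% = DMSO-treated cells and -100% = medium-only wells without cells; nearly all actives have a fitted effect of over 30% in size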
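Cytotoxicity counterscreen: after 24 h compound treatment of genome-edited SNCA-luciferase HEK-293 cells, live-cell protease substrate GF-AFC read by fluorescence after 30 min; activity scaled between DMSO (0%) and medium-only (-100%), curves Hill-fitted.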
FLuc SDR no ATP – binders stabilizing firefly luciferase, without ATP; shares compounds with FLuc inh-1; 1,300 tested, 7.8% active; Purified FLuc-C-HiBiT, Nano-Glo HiBiT luminescence, no ATP; Potency, µM (series often up to 32.7 µM), without a hit: top-dose activation (signal gain), most hits filed as activators; note: nearly all actives have a fitted effect of over 55% in size
FLuc SDR ATP – binders stabilizing firefly luciferase, plus ATP; shares compounds with FLuc inh-1; purified FLuc-C-HiBiT + ATP, HiBiT complementation luminescence; Potency, µM (titrated, usually from 32.7 µM), inactives show at the top dose activation (gain of signal), actives largely listed as activators; 1,300 tested, 8.7% active; AID 1963319;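 note: signal reports ligand binding via conformational change of the enzyme rather than luciferase catalysis; % of control where 0% means no effect; nearly all actives have a fitted effect of over 55% in size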
FLuc inh-2 – firefly luciferase enzyme inhibition | shares compounds with FLuc inh-1 | purified FLuc-C-HiBiT enzyme, luciferin luminescence | Potency, µM (series often up to 32.7 µM), without a hit: top-dose activity change, negative = inhibition, hits mostly inhibitors | 1,300 tested, 42% active; note: % is set by controls: 0 for no effect and ±100 for the full control effect; nearly all actives have a fitted effect of over 70% in size
Numbers without * were called inactive; i = inactive; ? = inconclusive; / = not tested or not shown; ! = not confirmed by another sample; [ ] = dose if it differs, or a comment. Most compounds without a hit are left out; they make up all but 7.4% or so of the library. Unless noted, calls come from the whole dose curve; as a rule, active = well fitted curve in the direction sought with a large enough effect; inconclusive = small, poorly fitted or top-dose-only effect, or another doubt; inactive = no such curve, though single readings can be large; an effect the other way counts as inactive or inconclusive. Potency is the fitted concentration of half-maximal effect.

SMILES	FLuc inh-1	NIH3T3 tox	SNCA expr inh	NPR1 antag	HEK cytotox	HEK293 viab	others
Cc1ccc(-c2cc3c(=O)n(CCNC(=O)Cc4ccsc4)ccn3n2)c(C)c1	8.9µM*	?	65%	0%	?	-3%	FLuc SDR no ATP=?;FLuc SDR ATP=?;FLuc inh-2=6.2µM*
O=C(Nc1nc2c(F)cc(F)cc2s1)c1ccc2c(c1)OCCO2	/	/	242%	/	/	1%	FLuc SDR no ATP=17%;FLuc SDR ATP=15%;FLuc inh-2=1.8µM*
Cc1cccc(-n2ncc3c(N4CCCC(C)C4)ncnc32)c1 (stereo not given)	/	/	4µM*	/	/	5%	FLuc SDR no ATP=3.9µM*;FLuc SDR ATP=?;FLuc inh-2=0.7µM*
CN1CCCCCCN(C(=O)Nc2ccc3c(c2)OCCO3)CCC1=O	4.5µM*	-11%	110%	-29%	-1%	4%	FLuc SDR no ATP=29%;FLuc SDR ATP=?;FLuc inh-2=9.9µM*
O=C(Nc1ccc2c(c1)OCCO2)C1CN(S(=O)(=O)C2CC2)CC12CCCCC2 (stereo not given)	1.1µM*	-22%	?	?	?	4%	FLuc SDR no ATP=?;FLuc SDR ATP=?;FLuc inh-2=4.4µM*
O=C(NCC(F)(F)F)c1nc2sccn2c1-c1ccncc1	/	-15%[138 µM]	-5%[87.6 µM]	/	4%[172 µM]	9%[87.6 µM]
O=C(Nc1ccc2c(c1)OCCO2)N1CC(c2nc(CCOCC3CC3)no2)C1	11µM*	-26%	105%	2%	?	-16%	FLuc SDR no ATP=21%;FLuc SDR ATP=13%;FLuc inh-2=?
O=C(c1ccc(-c2ccco2)cc1)N1CCOc2ccc(CN3CCN(c4ccccn4)CC3)cc2C1	i	-12%	-10%	-6%	-18%	-5%
Oc1cc(-c2nc3ccccc3s2)cc2c1OCCN(Cc1cccn1-c1ncccn1)C2	/	/	/	/	/	/	FLuc SDR no ATP=10%;FLuc SDR ATP=7%;FLuc inh-2=-13%
COc1ccc(-c2noc(Nc3ccc4c(c3)OCCO4)n2)cc1	0.89µM*	1%	48%	?	-4%	2%	FLuc SDR no ATP=?;FLuc SDR ATP=?;FLuc inh-2=1.6µM*
Cc1ccc(-c2nc(C)c(CCNC(=O)c3cccs3)s2)cc1	/	/	82%	/	/	5%	FLuc SDR no ATP=12%;FLuc SDR ATP=9%;FLuc inh-2=?
COCC(=O)N1CCC(C(=O)N2CCC(N3Cc4ccccc4C3=O)CC2)CC1	/	1%	2%	/	-4%	2%
O=C(Nc1ccc2c(c1)OCCO2)N1CCC(c2nc(C3CCOCC3)no2)CC1	10µM*	-18%	65%	1%	-4%	-6%	FLuc SDR no ATP=19%;FLuc SDR ATP=15%;FLuc inh-2=?
Cc1nn(-c2ccccc2)c2c1C(C(C)C)N(C1CCCN([S+](=O)([O-])c3ccccc3)C1)C2=O (stereo not given)	/	-13%	/	/	?	/
O=C(Nc1ccc(Cl)cc1)N1CCN(C(=O)c2nc3cccnc3n(CCc3ccccc3)c2=O)CC1	/	?	-21%	/	?	-11%
CC(C)CCNC(=O)c1ccc2c(c1)nc1n2CCCCC1	/	/	-82%	/	/	12%	FLuc SDR no ATP=?;FLuc SDR ATP=?;FLuc inh-2=9.9µM*
O=C(C1CCCN1C(=O)Cc1ccc(F)cc1)N1CCC(N2Cc3ccccc3C2=O)CC1 (stereo not given)	/	-9%	17%	/	-10%	2%
Cc1ccc(Nc2ncnc3c2nc2n3CCCC2)c(Br)c1	/	/	?	/	/	-6%	FLuc SDR no ATP=?;FLuc SDR ATP=?;FLuc inh-2=5µM*
COc1ccc(C(=O)NCCn2ccn3nc(-c4ccc(C)cc4C)cc3c2=O)cc1F	1.3µM*	?	15%	?	?	-18%	FLuc SDR no ATP=32%;FLuc SDR ATP=?;FLuc inh-2=3.5µM*
CCc1cccc(NC(=O)C2CCN(C(=O)c3nnn4c3COC(c3ccc(C)cc3)C4)CC2)c1 (stereo not given)	35µM*	22µM*	126%	-14%	10µM*	0%
c1ccc(CCCNc2nccc(-c3ccccn3)n2)nc1	10µM*	-30%	37%	2%	?	-6%	FLuc SDR no ATP=14%;FLuc SDR ATP=15%;FLuc inh-2=1%
CC(C)Cc1noc(-c2ccc(N3CCC(O)CC3)nc2)n1	0.79µM*	?	?	8.9µM*	-27%	-1%	FLuc SDR no ATP=24%;FLuc SDR ATP=?;FLuc inh-2=5.6µM*
CN1CCC2(C1)CN(CC1CC1)c1ccc(C(=O)NC3CCC3)cc12 (stereo not given)	i	?	-13%[87.6 µM]	-3%[70.6 µM]	?	8%[87.6 µM]
Cc1cccc(NC(=O)N2CCc3c(C(=O)N4CCN(C)CC4)cccc32)c1	7.1µM*	-10%	?	-25%	?	?	FLuc SDR no ATP=22%;FLuc SDR ATP=2.5µM*;FLuc inh-2=1.8µM*
CSc1ccc(/C=C/c2nc3ccccc3n2S(=O)(=O)c2cccc(Cl)c2)cc1	/	/	?	/	/	-4%	FLuc SDR no ATP=2µM*;FLuc SDR ATP=?;FLuc inh-2=0.56µM*
SMILES	FLuc inh-1	NIH3T3 tox	SNCA expr inh	NPR1 antag	HEK cytotox	HEK293 viab	others
O=C(Cc1ccc(F)cc1)N1CCN(C(=O)c2cccc(-c3ccccn3)c2)CC1	/	-23%	-6%	/	?	-4%[12.5 µM]
Cc1cccc(NC(=O)c2c(N)sc3c2CCC(C)C3)c1 (stereo not given)	/	/	154%	/	/	-11%	FLuc SDR no ATP=8%;FLuc SDR ATP=7%;FLuc inh-2=?
COCC(=O)N1CC(N2C(=O)c3c(c(C)nn3-c3ccccc3)C2C(C)C)C1 (stereo not given)	/	-26%	/	/	-7%	/
Cc1cccc(OCCn2nnc3sc4c(c3c2=O)CCCC4)c1	/	/	135%	/	/	7%	FLuc SDR no ATP=7%;FLuc SDR ATP=5%;FLuc inh-2=?
OC1CC(c2cc(N3CCc4c(Cl)cccc4C3)ncn2)C1 (stereo not given)	1.3µM*	?	9%	2.5µM*	?	-7%	FLuc SDR no ATP=18%;FLuc SDR ATP=?;FLuc inh-2=?
OC[C@@H]1CNC[C@H]1C1CCN(Cc2ccc(Br)cc2F)CC1	i	?	11%	-8%	?	6%[12.5 µM]
O=C(NCCn1cccc1-c1nc(-c2ccc3c(c2)OCO3)no1)c1ccc2c(c1)OCO2	10µM*	-8%	104%	-17%	-7%	-24%
Cc1ccc(-c2noc(-c3ccccc3Br)n2)cc1	/	/	/	/	/	/	FLuc SDR no ATP=?;FLuc SDR ATP=?;FLuc inh-2=1.6µM*
Cc1cn2nc(C(=O)Nc3ccc(N(C)C)cc3)cc2c(N2CCCC2)n1	5µM*	?	80%	10%	?	-20%	FLuc SDR no ATP=13%;FLuc SDR ATP=13%;FLuc inh-2=?
COc1cc2ccccc2cc1C(=O)Nc1cccc(-c2nc3cc(C)c(C)cc3o2)c1	/	/	29%	/	/	-3%
COc1ccc(NC(=O)N2CCc3c(C(=O)N(C)C)cccc32)cc1	0.25µM*	?	?	4µM*	?	0%	FLuc SDR no ATP=?;FLuc SDR ATP=0.16µM*;FLuc inh-2=0.11µM*

Bioassay records (PubChem)
